From ChEMBL document CHEMBL3988442, “University of Dundee, Small-Polar-MMV Screening Library” (2021)
About 440 (0.52%) of roughly 85,000 compounds showed an effect of 50% or more. Many of the other results were omitted from the sample, so strong results are more common in it than they were.

Test: In vitro enzyme assay to detect hydrolysis of chlorophenol red-beta-D-[…] directly proportional to the number of Toxoplasma stably expressing beta-galactosidase
Assay type: functional, organism-based, Toxoplasma gondii
Set-up: scale not given: in the data most compounds retested in dose-response had high values

| SMILES | Percent Effect (50 µM) | Percent Effect (10 µM) |
| --- | --- | --- |
| CCC(CNC(=O)Nc1cc(C)nn1C)N1CCCC1 (stereo not given) | -4.617% |  |
| Clc1ccc2nc(N3CCC(NCCCC4CCOC4)CC3)sc2c1 (stereo not given) |  | -1.385% |
| Cc1cc(C(=O)Nc2cnn(CC(F)(F)F)c2)nc(N(C)C)n1 |  | 54.34% |
| CC(CC(=O)NCCCS(N)(=O)=O)c1cccc(F)c1 (stereo not given) | 3.903% |  |
| CCn1cc(NC(=O)c2cc(C)nc(N3CCOCC3)n2)cn1 |  | 48.82% |
| CCc1nc(C(=O)N2CCOCC2CC(=O)c2ccccc2)c[nH]1 (stereo not given) |  | 0.2818% |
| CSCCCN1CCN(C(=O)c2ccc[nH]2)CC1 | -8.697% |  |
| N#Cc1ccc(N2CCOC2=O)nc1 | 0.2325% |  |
| COCCC1(CO)CCCN(CC(N)=O)C1 (stereo not given) | 0.1422% |  |
| Cc1ncc(CNC(C)(C)CO)c2cc(C(=O)c3ccc(Br)cc3)oc12 |  | 20.02% |
| CCCc1nc(NCCCn2cccn2)c2c(n1)c(C)nn2CC |  | 20.81% |
| Nc1nc2c(c(NCc3ccncc3)n1)CCCC2 |  | 12.09% |
| COc1ccc(NC(=O)c2ccc(Br)cn2)cc1CO | -27.31% |  |
| COC(C)(C)C(=O)CSc1cc(C#N)ccn1 | 9.152% |  |
| Cc1cccc(NC(=O)C2CCCNC2)n1 (stereo not given) | -13.07% |  |
| Cc1c(S(=O)(=O)N2CCOCC2)cc2c(C)cc(=O)n3c2c1CCC3 |  | 70.37% |
| CN1CCN(C)C2(CCN(C(=O)C(C)(C)O)CC2)C1 | 7.866% |  |
| OCCN(CCO)Cc1ccc(Br)c2cccnc12 |  | 9.5% |
| CCC(=O)c1cccc(OC)n1 | 98.31% |  |
| OCC1CCN(Cc2ccccc2)CC1 | -5.201% |  |

| SMILES | Percent Effect (50 µM) | Percent Effect (10 µM) |
| --- | --- | --- |
| Cc1cc(C(=O)NCc2ccco2)nn1C |  | 56.09% |
| CN(Cc1ccco1)C(=O)Nc1ccc(N(C)C)nc1 | 24.04% |  |
| CC(=O)Nc1ncc(S(=O)(=O)N2CCC(C)CC2)s1 |  | -14.89% |
| O=C(CSc1nnc[nH]1)NCc1ccc(Br)c(F)c1 | -12.01% |  |
| CCCn1ccc(NC(=O)NC(C)C)n1 | -36% |  |
| CCc1nc(Nc2ccc(C(=O)NC)cc2)c2c(n1)c(C)nn2CC |  | 64.18% |
| Cc1ccc(CN(CCCn2ccnc2)Cc2cnn(C)c2)s1.O=C(O)CC(O)(CC(=O)O)C(=O)O |  | -58.36% |
| Cc1csc(CN2CCC3(CC2)COC(COc2ccccn2)C3)n1 (stereo not given) |  | -8.461% |
| NCC(O)c1ccc(-c2ccccc2)cc1 (stereo not given) | 100.3% |  |
| COc1csc(-c2cc(N)[nH]n2)c1 | 7.911% |  |
| CCNC(=O)CN1CCCC(c2nccn2CC)C1 (stereo not given) | 95.83% |  |
| N#Cc1ccc(CN2CCCC2=O)cc1 | 8.336% |  |
| Nc1ccnn1-c1ccccn1 | -4.085% |  |
| CC(C(=O)Nc1sccc1C(N)=O)N(C)CCOc1ccccc1 (stereo not given) |  | 66.89% |
| COc1ccc(S(=O)(=O)N2C[C@H]3CNC[C@@H](C2)O3)cc1 | -2.543% |  |
| N#CCCNC(=O)CN1CCCCCC1 | -10.45% |  |
| COC1CCN(CC(=O)Nc2ccc(C(N)=O)cc2)C1 (stereo not given) | -13.26% |  |
| CCCc1ccc(CN2CCC(NC(C)=O)C2)o1 (stereo not given) | 2.217% |  |
| NS(=O)(=O)CCNC(=O)c1ccc(-c2cccs2)s1 | 1.485% |  |
| Cc1n[nH]cc1CNCc1nccs1 | -5.718% |  |

| SMILES | Percent Effect (50 µM) | Percent Effect (10 µM) |
| --- | --- | --- |
| O=C(NCC1CCOC1)c1ccoc1C(F)(F)F (stereo not given) | -4.875% |  |
| CC(C)c1ccc(S(=O)(=O)C(C)C(N)=O)cc1 (stereo not given) | -3.645% |  |
| O=C(NCCO)c1nnsc1-c1ccc(Cl)cc1 | -1.39% |  |
| NCC(O)c1cccc2ccccc12 (stereo not given) | 36.71% |  |
| COCCNc1nc(-c2ccc(S(N)(=O)=O)cc2)cs1 | 33.23% |  |
| CNCC(C)CNC(=O)c1ccc(C(N)=O)nc1 (stereo not given) | -13.42% |  |
| CCN(CC)S(=O)(=O)N1CCNCC1 | -3.294% |  |
| Cc1ncc(CN2CCOC(c3ccc(-c4cnn(C)c4)cn3)C2)s1 (stereo not given) |  | -14.87% |
| CC(C)C(CN)N1CCN(C)CC1 (stereo not given) | 18.88% |  |
| O=C(O)C(F)(F)F.O=C([C@H]1CN(Cc2ccc(F)cc2)C[C@H]2OCC[C@@H]12)N1CCCO1 |  | 0.4926% |
| CC(=O)NC1CCNC1 (stereo not given) | 26.97% |  |
| N#Cc1ccc(-n2nccc2N)cc1 | 92.39% |  |
| CC(C)COCC1CCNCC1 | 3.232% |  |
| COCC(=O)N1CCN(CCC(C)C)CC1 | 7.319% |  |
| Cc1ccc(C(=O)Nc2cc(C(C)C)n[nH]2)cn1 |  | -1.588% |
| CCc1nnc(NC(=O)c2ccc(S(=O)(=O)NC)o2)s1 | -1.635% |  |
| NCc1ccc(CN2CCCCC2)cc1 | 0.9541% |  |
| COc1ccc(CC(=O)NCC2CCCNC2)cc1F (stereo not given) | 55.41% |  |
| Cc1ccc(C(=O)N2CCN(c3nccn3C)CC2)o1 | 58.26% |  |
| O=C1COCC(Cc2ccccc2)N1 (stereo not given) | -23.94% |  |
